Source: the supplement of paper PMC12645437, “Orthogonal IMiD-Degron Pairs Induce Selective Protein Degradation in Cells” (ACS Chemical Biology, 2025)
Whole data set: some 8,300 sequences, median “log2 fold change of degron read counts, EGFP-low vs EGFP+ sorted cells (limma voom), compound-induced degradation” near -1.1, cut for the highest 2% near 3.2. Only a selection was taken, and the highest values are over-represented in it overall.

T1: CRBN, Q96SW2
T1 chain: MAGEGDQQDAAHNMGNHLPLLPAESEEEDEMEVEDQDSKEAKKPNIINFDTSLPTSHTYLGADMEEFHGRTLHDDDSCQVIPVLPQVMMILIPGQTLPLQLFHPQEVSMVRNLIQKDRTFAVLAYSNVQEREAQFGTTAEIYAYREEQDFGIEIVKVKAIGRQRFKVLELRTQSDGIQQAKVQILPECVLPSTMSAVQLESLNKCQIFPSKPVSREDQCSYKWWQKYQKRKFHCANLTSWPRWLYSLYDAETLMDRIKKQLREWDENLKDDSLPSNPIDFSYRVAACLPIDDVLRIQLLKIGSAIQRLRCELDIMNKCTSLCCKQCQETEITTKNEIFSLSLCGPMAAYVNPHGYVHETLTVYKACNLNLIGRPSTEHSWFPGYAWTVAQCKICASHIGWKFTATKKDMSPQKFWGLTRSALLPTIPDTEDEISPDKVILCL

B1: 46L_47D_49E_50I_52G_53F_54L_55C_67L_, Q9UKT9 (peptide)
chain: LDCEICGFLCTQKGNLLRHIKL
B2: 46F_47A_49P_50Q_52G_53A_54F_55F_67L_, Q9UKT9 (peptide)
chain: FACPQCGAFFTQKGNLLRHIKL
B3: 46F_47W_49N_50Q_52G_53A_54E_55F_67L_, Q9UKT9 (peptide)
chain: FWCNQCGAEFTQKGNLLRHIKL
B4: 46F_47G_49E_50I_52G_53R_54G_55F_67L_, Q9UKT9 (peptide)
chain: FGCEICGRGFTQKGNLLRHIKL
B5: 46L_47G_49E_50I_52G_53F_54C_55C_67L_, Q9UKT9 (peptide)
chain: LGCEICGFCCTQKGNLLRHIKL
B6: 46F_47K_49E_50V_52G_53A_54H_55F_67L_, Q9UKT9 (peptide)
chain: FKCEVCGAHFTQKGNLLRHIKL
B7: 46L_47N_49P_50I_52G_53F_54N_55C_67L_, Q9UKT9 (peptide)
chain: LNCPICGFNCTQKGNLLRHIKL
B8: 46F_47W_49E_50V_52G_53A_54M_55F_67L_, Q9UKT9 (peptide)
chain: FWCEVCGAMFTQKGNLLRHIKL
B9: 46F_47C_49E_50V_52G_53A_54M_55F_67L_, Q9UKT9 (peptide)
chain: FCCEVCGAMFTQKGNLLRHIKL
B10: 46F_47T_49E_50V_52G_53A_54M_55F_67L_, Q9UKT9 (peptide)
chain: FTCEVCGAMFTQKGNLLRHIKL
B11: 46F_47Q_49N_50I_52G_53A_54N_55F_67L_, Q9UKT9 (peptide)
chain: FQCNICGANFTQKGNLLRHIKL
B12: 46F_47Y_49N_50Q_52G_53R_54C_55F_67L_, Q9UKT9 (peptide)
chain: FYCNQCGRCFTQKGNLLRHIKL
B13: 46L_47T_49N_50Q_52G_53F_54K_55C_67L_, Q9UKT9 (peptide)
chain: LTCNQCGFKCTQKGNLLRHIKL
B14: 46F_47G_49P_50I_52G_53A_54I_55F_67L_, Q9UKT9 (peptide)
chain: FGCPICGAIFTQKGNLLRHIKL
B15: 46F_47Y_49P_50I_52G_53A_54I_55F_67L_, Q9UKT9 (peptide)
chain: FYCPICGAIFTQKGNLLRHIKL
B16: 46F_47S_49P_50I_52G_53A_54I_55F_67L_, Q9UKT9 (peptide)
chain: FSCPICGAIFTQKGNLLRHIKL
B17: 46F_47G_49P_50I_52G_53R_54I_55F_67L_, Q9UKT9 (peptide)
chain: FGCPICGRIFTQKGNLLRHIKL
B18: 46F_47S_49P_50I_52G_53R_54I_55F_67L_, Q9UKT9 (peptide)
chain: FSCPICGRIFTQKGNLLRHIKL
B19: 46F_47K_49P_50I_52G_53A_54I_55F_67L_, Q9UKT9 (peptide)
chain: FKCPICGAIFTQKGNLLRHIKL
B20: 46F_47Q_49P_50I_52G_53A_54I_55F_67L_, Q9UKT9 (peptide)
chain: FQCPICGAIFTQKGNLLRHIKL
B21: 46F_47T_49P_50I_52G_53R_54I_55F_67L_, Q9UKT9 (peptide)
chain: FTCPICGRIFTQKGNLLRHIKL
B22: 46F_47V_49P_50I_52G_53A_54I_55F_67L_, Q9UKT9 (peptide)
chain: FVCPICGAIFTQKGNLLRHIKL
B23: 46F_47S_49D_50V_52G_53A_54L_55F_67L_, Q9UKT9 (peptide)
chain: FSCDVCGALFTQKGNLLRHIKL
B24: 46F_47E_49E_50Q_52G_53A_54G_55F_67L_, Q9UKT9 (peptide)
chain: FECEQCGAGFTQKGNLLRHIKL
B25: 46F_47R_49S_50V_52G_53H_54N_55F_67L_, Q9UKT9 (peptide)
chain: FRCSVCGHNFTQKGNLLRHIKL
B26: 46F_47I_49E_50I_52G_53H_54S_55F_67L_, Q9UKT9 (peptide)
chain: FICEICGHSFTQKGNLLRHIKL
B27: 46F_47C_49D_50I_52G_53A_54E_55F_67L_, Q9UKT9 (peptide)
chain: FCCDICGAEFTQKGNLLRHIKL
B28: 46F_47T_49N_50Q_52G_53H_54T_55F_67L_, Q9UKT9 (peptide)
chain: FTCNQCGHTFTQKGNLLRHIKL

Target: T1, CRBN, Q96SW2
Experiment: log2 fold change of degron read counts, EGFP-low vs EGFP+ sorted cells (limma voom), compound-induced degradation; higher = more compound-induced degradation of the degron-EGFP fusion; degrons are variants of IKZF1/3 zinc finger 2; compound dose not given here
Settings: Jurkat, 18 h
[1] = compound: compound 19 (5-tert-butyl-thalidomide)
[2] = compound: compound 22 (5-morpholino-thalidomide)
[3] = compound: compound 33 (diphenyl IMiD analogue)
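Also: pooled lentiviral library of zinc finger degron-EGFP fusions in mCherry-positive Jurkat cells, FACS-sorted after compound exposure, with degron abundance counted by next-generation sequencing.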

Row | Sequence | log2 fold change of degron read counts [1] | log2 fold change of degron read counts [2] | log2 fold change of degron read counts [3] | log2 fold change of degron read counts (compound: thalidomide)
1 | B1 | -0.807 | -1.38 | -0.989 | -0.479
2 | B2 | -0.715 | -2.49 | -1.05 | -1.87
3 | B3 | -1.48 | -2.56 | -2.24 | -2.85
4 | B4 | -1.02 | -2.46 | -2.04 | -2.19
5 | B5 | -0.15 | -0.36 | -0.974 | -0.994
6 | B6 | -2.01 | -3.17 | -2.55 | -1.68
7 | B7 | 0.0324 | -0.534 | -0.051 | 0.589
8 | B8 | 3.14 | 3.46 | 2.23 | 0.316
9 | B9 | 1.54 | 1.34 | 1.7 | 0.852
10 | B10 | -0.151 | 0.976 | 1.67 | 1.62
11 | B11 | -0.813 | 0.399 | 1.05 | 3.08
12 | B12 | -1.93 | -2.09 | -1.97 | -2.28
13 | B13 | -2.23 | -1.85 | -2.34 | -1.79
14 | B14 | 3.81 | 2.51 | 2.55 | 0.986
15 | B15 | 2.75 | 2.82 | 1.86 | 0.386
16 | B16 | 1.58 | 1.34 | 2.26 | 0.935
17 | B17 | 3.47 | 1.77 | 0.585 | -0.161
18 | B18 | -0.412 | -0.447 | 1.06 | 0.174
19 | B19 | -2.31 | -3.23 | -3.09 | -1.63
20 | B20 | -0.241 | 3.26 | 2.84 | 3.79
21 | B21 | -1.75 | -0.494 | 0.959 | 1.17
22 | B22 | -0.598 | 0.358 | 1.51 | 1.69
23 | B23 | -1.17 | -1.66 | 0.461 | -2.2
24 | B24 | -1.66 | -2.94 | -1.37 | -1.37
25 | B25 | -2.2 | -2.6 | -2.8 | -2.89
26 | B26 | -3.27 | -2.78 | -2.2 | -2.17
27 | B27 | 0.189 | -0.292 | -0.603 | -0.702
28 | B28 | -3.38 | -3.31 | -3.66 | -2.92
